Assay results as given in PubChem BioAssay (Tox21).
Several values for one entry are separate records, joined by “and”; a condition that tells them apart may be missing. Equal entries are not always repeated. Results filed as inconclusive are left out. Activity calls are given as the source filed them. Unless noted, calls come from the whole dose curve; as a rule, active = well fitted cell-killing curve with a large enough effect in the repeat runs; inconclusive = weak or mixed curves, or effect the other way; inactive = flat fitted curve, though single readings scatter.

Assay: Nuclear factor erythroid 2-related factor 2/antioxidant responsive element (Nrf2/ARE) small molecule agonists: qHTS cell viability counter screen in human keratinocytes (AID 1919968); note: nearly all actives have a fitted effect of over 55% in size
Conditions: KeratinoSens HaCaT ARE cells viability, CellTiter-Fluor, 24 h; series mostly up to 92.4 µM; activity change, negative = cytotoxicity: at the top concentration
Procedure, shortened: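 After a 5 h attachment period, ARE-reporter keratinocytes were dosed with compounds in DMSO and then cultured 23 h at 37 C. Cell viability came from CellTiter-Fluor signal read after a further 1 h.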
% is set by controls: 0 for no effect and ±100 for the full control effect.

Structure (SMILES)	activity change, negative = cytotoxicity	Potency
CC(C)[N+](C)(CCC(C(N)=O)(c1ccccc1)c1ccccc1)C(C)C	-4.91% [at 42.5 µM] (inactive)	–
O=C(Cl)CCl	2.16% (inactive)	–
COC(=O)c1ccccc1N	–	inactive
CN(C)NC(=O)CCC(=O)O	–	inactive
CN(C)C(=O)C(c1ccccc1)c1ccccc1	–	inactive
ClCc1ccccn1	–	inactive
CCCOC(=O)c1ccccc1C(=O)OCCC	–	inactive
Cc1ccc(N)c(N)c1	–	inactive
N#CC1(N=NC2(C#N)CCCCC2)CCCCC1	0.773% (inactive)	–
C=C(C)C(=O)OCC(CC)CCCC (stereo unspecified)	-0.92% (inactive)	–
O=C(CCN1CC1)OCC(CO)(COC(=O)CCN1CC1)COC(=O)CCN1CC1	0.56% (inactive)	–
CCCCOC(=O)c1ccccc1C(=O)OCCCC	–	inactive
CC(O)CN(CC(C)O)CC(C)O (stereo unspecified)	–	inactive
CN(N=O)C(N)=O	-1.01% (inactive)	–
CCOC(=O)c1cncn1C(C)c1ccccc1 (stereo unspecified)	5.18% [at 42.5 µM] (inactive)	–
CCN(CC)c1ccccc1	–	inactive
CCOc1nc(F)cc2nc(S(=O)(=O)Nc3c(Cl)cccc3Cl)nn12	-15.6% (inactive)	–
O=[N+]([O-])c1ccccc1O	–	inactive
Nc1ccc(N=Nc2ccc(-c3ccc(N=Nc4c(S(=O)(=O)O)cc5cc(S(=O)(=O)O)c(N=Nc6ccccc6)c(O)c5c4N)cc3)cc2)c(N)c1	8.66% [at 42.5 µM] (inactive)	–

Structure (SMILES)	activity change, negative = cytotoxicity	Potency
c1ccc(P(c2ccccc2)c2ccccc2)cc1	–	inactive
CCCCCBr	-0.221% (inactive)	–
c1ccc2c(c1)sc1ccccc12	–	inactive
COc1ccc2c3c1O[C@H]1[C@H](O)CC[C@H]4[C@@H](C2)N(C)CC[C@@]341	0.393% (inactive)	–
CN(C)CCc1c[nH]c2cccc(OP(=O)(O)O)c12	1.02% (inactive)	–
CC(Cl)C(=O)O (stereo unspecified)	0.406% (inactive)	–
Clc1ccc(Cl)cc1	–	inactive
FC(F)(F)c1ccc(Cl)cc1	–	inactive
CCCCCCCCCBr	-0.578% (inactive)	–
COC(=O)NS(=O)(=O)c1ccc(N)cc1	–	inactive
CC(O)CN1CCN(CC(=O)[O-])CCN(CC(=O)[O-])CCN(CC(=O)[O-])CC1.[Gd+3] (stereo unspecified)	8.7% [at 42.5 µM] (inactive)	–
Nc1cnn(-c2ccccc2)c(=O)c1Cl	0.473% (inactive)	–
Cl[C@H]1OCCO[C@@H]1Cl	–	inactive
O=[N+]([O-])c1cc(Cl)ccc1Cl	8.04% (inactive)	–
c1nc[nH]n1	–	inactive
COC[C@H](C)N(C(=O)CCl)c1c(C)csc1C	-4.02% (inactive)	–
CCC(=O)Nc1ccc(Cl)c(Cl)c1	–	inactive
C=C(C)C(=O)OCC1CO1 (stereo unspecified)	–	inactive
O=C(NC(=O)c1c(F)cccc1F)Nc1cc(Cl)c(OC(F)(F)C(F)C(F)(F)F)cc1Cl (stereo unspecified)	–	inactive

Assay: Nuclear factor erythroid 2-related factor 2/antioxidant responsive element (Nrf2/ARE) small molecule agonists: luciferase reporter gene qHTS assay in human keratinocytes (AID 1919969; calls by dose curve; note: nearly all actives have a fitted effect of over 35% in size; note: potency is the fitted concentration of half-maximal effect)
Conditions: KeratinoSens HaCaT ARE-luciferase, luminescence, 24 h; series mostly up to 92.4 µM; activity, positive = activation: at the top concentration

Structure (SMILES)	activity, positive = activation	Potency
CC(C)[N+](C)(CCC(C(N)=O)(c1ccccc1)c1ccccc1)C(C)C	0.899% [at 42.5 µM] (inactive)	–
O=C(Cl)CCl	-2.01% (inactive)	–
COC(=O)c1ccccc1N	–	inactive
CN(C)NC(=O)CCC(=O)O	–	inactive
CN(C)C(=O)C(c1ccccc1)c1ccccc1	–	inactive
ClCc1ccccn1	–	inactive
CCCOC(=O)c1ccccc1C(=O)OCCC	–	inactive
Cc1ccc(N)c(N)c1	–	4.87 µM (active) and 68.6 µM (active)
N#CC1(N=NC2(C#N)CCCCC2)CCCCC1	3.85% (inactive)	–
C=C(C)C(=O)OCC(CC)CCCC (stereo unspecified)	-13.6% (inactive)	–
O=C(CCN1CC1)OCC(CO)(COC(=O)CCN1CC1)COC(=O)CCN1CC1	0.257% (inactive)	–
CCCCOC(=O)c1ccccc1C(=O)OCCCC	–	inactive
CC(O)CN(CC(C)O)CC(C)O (stereo unspecified)	–	inactive
CN(N=O)C(N)=O	10.5% (inactive)	–
CCOC(=O)c1cncn1C(C)c1ccccc1 (stereo unspecified)	-0.574% [at 42.5 µM] (inactive)	–
CCN(CC)c1ccccc1	–	inactive
CCOc1nc(F)cc2nc(S(=O)(=O)Nc3c(Cl)cccc3Cl)nn12	-2.01% (inactive)	–
O=[N+]([O-])c1ccccc1O	–	inactive
Nc1ccc(N=Nc2ccc(-c3ccc(N=Nc4c(S(=O)(=O)O)cc5cc(S(=O)(=O)O)c(N=Nc6ccccc6)c(O)c5c4N)cc3)cc2)c(N)c1	-6.94% [at 42.5 µM] (inactive)	–

Structure (SMILES)	activity, positive = activation	Potency
c1ccc(P(c2ccccc2)c2ccccc2)cc1	–	inactive
CCCCCBr	-2.63% (inactive)	–
c1ccc2c(c1)sc1ccccc12	–	inactive
COc1ccc2c3c1O[C@H]1[C@H](O)CC[C@H]4[C@@H](C2)N(C)CC[C@@]341	-3.28% (inactive)	–
CN(C)CCc1c[nH]c2cccc(OP(=O)(O)O)c12	0.234% (inactive)	–
CC(Cl)C(=O)O (stereo unspecified)	2.36% (inactive)	–
Clc1ccc(Cl)cc1	–	inactive
FC(F)(F)c1ccc(Cl)cc1	–	inactive
CCCCCCCCCBr	-0.685% (inactive)	–
COC(=O)NS(=O)(=O)c1ccc(N)cc1	–	inactive
CC(O)CN1CCN(CC(=O)[O-])CCN(CC(=O)[O-])CCN(CC(=O)[O-])CC1.[Gd+3] (stereo unspecified)	-2.18% [at 42.5 µM] (inactive)	–
Nc1cnn(-c2ccccc2)c(=O)c1Cl	-5.01% (inactive)	–
Cl[C@H]1OCCO[C@@H]1Cl	–	inactive
O=[N+]([O-])c1cc(Cl)ccc1Cl	6.65% (inactive)	–
c1nc[nH]n1	–	inactive
COC[C@H](C)N(C(=O)CCl)c1c(C)csc1C	-0.763% (inactive)	–
CCC(=O)Nc1ccc(Cl)c(Cl)c1	–	inactive
C=C(C)C(=O)OCC1CO1 (stereo unspecified)	4.47% (inactive)	–
O=C(NC(=O)c1c(F)cccc1F)Nc1cc(Cl)c(OC(F)(F)C(F)C(F)(F)F)cc1Cl (stereo unspecified)	4.99% (inactive)	–
